Hits are enriched below; roughly 20% of the tested compounds scored in any of these assays.
HCMV antiviral = human cytomegalovirus inhibition; HFF cells, HCMV-luciferase reporter, 72 h; stronger effect = lower value; activity change, negative = inhibition, % at 57.5 µM; 410,000 compounds, 4.5% hits; AID 1259415; in the data active = activity change below about -60%; inconclusive = no clear call, values can overlap the other calls; inactive = above about -39%; note: % is set by controls: 0 for no effect and ±100 for the full control effect
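Steps: HFFs plated, 16 h 37C; compounds added; HCMV-luciferase added to MOI 1 PFU/cell; 72 h 37C; OneGlo reagent, 5 min room temperature; luminescence read, normalized to controls.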
Shiga inhibitor = inhibitors of Shiga toxin in Vero cells; inhibition, % at 38.7 µM; 290,000 compounds, 9.2% hits; Vero cells, Shiga toxin protein synthesis inhibition reporter; AID 2315; in the data active = inhibition mostly above about 28%, no sharp cut-off; inactive = mostly below about 43%; note: 0% is about no effect
Pf growth 96h = P. falciparum growth inhibition at 96 hour, primary screen for plastid delayed-death inhibitors; P. falciparum luciferase reporter growth, 96 h; Potency, µM (top dose mostly 28.7 µM), for the others: at the highest dose activity change, negative = inhibition, actives largely listed as inhibitors; 320,000 compounds, 6.9% hits; AID 504834; note: potency is the fitted concentration of half-maximal effect; % is set by controls: 0 for no effect and ±100 for the full control effect
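Delayed-death screen, second-generation endpoint: infected erythrocytes, 2% hematocrit, 0.05% parasitemia final; 96 hours at 37 C, 5% CO2; luciferase detection reagent; luminescence decrease equals reduced growth.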
Pf growth 48h = P. falciparum growth inhibition at 48 hours (one generation); P. falciparum luciferase growth in erythrocytes, 48 h; Potency, µM (doses to about 28.7 µM), inactives show top-dose activity change, negative = inhibition, hits mostly inhibitors; 310,000 compounds, 5.9% hits; AID 504832; note: potency is the fitted concentration of half-maximal effect; % is set by controls: 0 for no effect and ±100 for the full control effect
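Firefly luciferase activity from engineered P. falciparum reports growth; inhibitors lower the luminescent signal. Cultures contained 2% hematocrit erythrocytes at 0.1% final parasitemia.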
Cycloheximide cs = affects cycloheximide protein synthesis inhibition readout, counter-screen. cell reporter, cycloheximide protein synthesis inhibition counterscreen. max response, %. 300,000 compounds, 12% hits. AID 2314; in the data active = max response mostly above about 13%, no sharp cut-off; inactive = mostly below about 14%; note: read at 38.3 µM for the half of the compounds with a filed dose; 0% is about no effect
* hit, by the source's call; ? = inconclusive; . = no result shown. Unless noted, calls come from the whole dose curve; as a rule, active = well fitted inhibition curve with a large enough effect; inconclusive = small, poorly fitted or top-dose-only effect, or another doubt; inactive = no such curve, though single readings can be large or run the other way.

SMILES	HCMV antiviral	Shiga inhibitor	Pf growth 96h	Pf growth 48h	Cycloheximide cs
CN1C(=O)c2ccccc2Sc2ccc(NC(=O)COc3ccccc3)cc21	-63.5*	.	.	.	.
Cc1sc2nc(CSC(C)C(=O)Nc3ccc(Cl)cn3)[nH]c(=O)c2c1C (stereo not given)	?	.	9.7%	-6.0%	.
NC(=O)CSc1nc2scc(-c3ccc(Cl)cc3)c2c(=O)n1Cc1ccccc1	?	-7.3	8.28µM*	11.7µM*	-2.4
CC1CCN(CCCNC(=O)c2ccc(Cn3c(=S)[nH]c4ccc(Br)cc4c3=O)cc2)CC1	.	-10.6	15.9%	13.1µM*	-3.2
CCOC(=O)Cc1csc(NC(=O)c2cc(C)c(C)s2)n1	19.7	.	36.3%	28.6%	.
CCCNC(=O)NC(=O)CSc1ccc(C)cc1C	?	19.2	-15.9%	23.6%	-2.4
CCCC(=O)NC(Nc1cc(C(F)(F)F)ccc1Cl)C(Cl)(Cl)Cl (stereo not given)	-32.6	-10.2	?	11.7µM*	-4.2
CCOC(=O)C1=C(C)N=C2SCCC(=O)N2C1c1cccs1 (stereo not given)	?	14.6	-6.5%	6.7%	-5.6
CC#CC#Cc1cccc(=O)o1	-88.9*	61.1*	10.4µM*	11.7µM*	25.4*
CC(=O)C(=Nc1ccccc1Cl)NNc1ccc(Cl)cc1	4.6	0.9	4.65µM*	11.7µM*	-0.3
COc1ccc(/C=C2\CCc3ccccc3C2=O)cc1Cn1cccn1	?	68.6*	0.0%	.	40.6*
COc1ccc(C(=O)Nc2nc3c(s2)CCCC3)cc1S(=O)(=O)N1CCCc2ccccc21	-65.7*	40.8	10.4µM*	13.1µM*	8.9
CCCS(=O)(=O)N1CCC(Cc2ccc(OC)cc2)(C(=O)OCC)CC1	?	19.0	0.7%	9.4%	19.8*
Brc1cnc2nc(SCc3nc4ccccc4[nH]3)[nH]c2c1	29.0	-2.3	33.9%	?	1.2
N#Cc1cc2c(nc1SC1CC(=O)N(c3ccccc3)C1=O)CCC2 (stereo not given)	.	114.9*	402.7%	316.4%	83.3*
O=C(Nc1ccc(Cl)cn1)c1cc2c(s1)-c1ccccc1OC2	?	34.4	75.5%	32.4%	16.5*
O=[N+]([O-])c1cccc(-c2nc(-c3ccncc3)no2)c1	117.2	12.1	134.3%	52.5%	6.5
CCOc1ccc(C(C(=O)NC2CCCCC2)N(C(=O)c2csnn2)C2CC2)cc1 (stereo not given)	-3.8	-5.6	57.0%	?	4.2
N=C(N)c1ccc(OCCCCCOc2ccc(C(=N)N)cc2)cc1	-88.6*	-7.6	0.037µM*	0.262µM*	-4.6
Cc1ccc(/C=C/c2nc3ccccc3n2S(=O)(=O)c2ccc(Br)cc2)cc1	-89.0*	.	.	.	.
COc1ccccc1OCC(=O)N/N=C/c1cccc2cccnc12	-4.3	-9.2	13.1µM*	3.1%	-3.6
CCC/C(=N\NC(=O)c1ccc(CSc2nncn2C)cc1)c1ccccc1	-2.4	12.8	-5.8%	-9.4%	9.1
NC(=O)C1CC(=O)N(c2ccc(OCc3ccc(F)cc3)cc2)C1 (stereo not given)	48.5	93.7*	37.0%	125.2%	37.4*
CCOC(=O)N(C)c1c(CC)nc2c(OCc3ccc(Cl)cc3Cl)cccn12	18.5	.	.	.	.
Cc1cccc(NC(=O)c2cc(=O)c3ccccc3o2)n1	-6.0	56.1	57.1%	60.1%	23.6*
SMILES	HCMV antiviral	Shiga inhibitor	Pf growth 96h	Pf growth 48h	Cycloheximide cs
O=C(/C=C/c1cccs1)N1CCC2(CC1)Oc1ccc(F)cc1C(=O)C21CC(c2ccc(Cl)cc2)=NO1 (stereo not given)	-6.6	8.6	1.85µM*	9.28µM*	3.1
Cc1ccc(C(=O)OCN2C(=O)c3ccccc3C2=O)cc1S(=O)(=O)N1CCOCC1	3.2	.	11.2%	6.0%	.
Cc1ccc(S(=O)(=O)N/N=C/c2ccccc2O)cc1	0.6	-5.0	-24.7%	13.4%	-2.1
COc1cc(N=c2ssnc2Cl)cc(OC)c1	32.8	14.4	-0.6%	15.7%	-1.1
CCOCCn1c(N2CCN(c3ccccc3)CC2)nc2c1c(=O)[nH]c(=O)n2C	-33.5	57.1	?	104.7%	21.2*
Cc1ccc(NS(=O)(=O)c2cccc3cccnc23)c(Br)c1	-82.3*	20.3	-4.0%	-37.2%	2.4
COc1ccc(C(=O)Nc2ccc(C(=O)OCC(=O)c3cccc4ccccc34)cc2)cc1	-18.4	-4.1	13.1µM*	?	4.3
NS(=O)(=O)c1ccc(N/N=C/c2ccc(O)cc2O)c([N+](=O)[O-])c1	-78.3*	16.7	?	?	-1.3
Cc1ccc(C(=O)c2ccccc2C(=O)OCC(=O)NCCc2ccc(Cl)cc2Cl)cc1	-24.9	-15.4	?	-4.0%	1.4
Nc1cnc(CNc2ccccc2Cl)cn1	33.9	32.0*	34.8%	50.8%	14.1

From PubChem BioAssay
